Our source for the outcome and AC50 values is PubChem BioAssay (EPA / NIEHS).

Results filed as inconclusive are left out. Activity calls are given as the source filed them. Rule for the calls: active = hit-call score of the fitted dose curve at least 0.9, where 1 is the maximum; inconclusive = response in the unintended direction; inactive = score below 0.9.

For one experiment, the target named is bovine Gamma-Aminobutyric Acid Type A Receptor Agonist (GABAR Agonist), GABRA1 (gene 780973) (UniProt P08219). Description: NVS_LGIC_bGABAR_Agonist: NovaScreen (NVS) Ligand-Gated Ion Channel Assay for bovine Gamma-Aminobutyric Acid Type A Receptor Agonist (GABAR Agonist) (AID 2283338). The essentials: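 Radioligand binding to bovine cerebellar membranes in agonist format, read by filter-based scintillation counting after 1 h. Primary screen in duplicate at 25 uM, with actives followed in concentration series. Gain of signal versus DMSO.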
Chain of bovine Gamma-Aminobutyric Acid Type A Receptor Agonist (GABAR Agonist), GABRA1 (gene 780973) (P08219 whole entry, looked up): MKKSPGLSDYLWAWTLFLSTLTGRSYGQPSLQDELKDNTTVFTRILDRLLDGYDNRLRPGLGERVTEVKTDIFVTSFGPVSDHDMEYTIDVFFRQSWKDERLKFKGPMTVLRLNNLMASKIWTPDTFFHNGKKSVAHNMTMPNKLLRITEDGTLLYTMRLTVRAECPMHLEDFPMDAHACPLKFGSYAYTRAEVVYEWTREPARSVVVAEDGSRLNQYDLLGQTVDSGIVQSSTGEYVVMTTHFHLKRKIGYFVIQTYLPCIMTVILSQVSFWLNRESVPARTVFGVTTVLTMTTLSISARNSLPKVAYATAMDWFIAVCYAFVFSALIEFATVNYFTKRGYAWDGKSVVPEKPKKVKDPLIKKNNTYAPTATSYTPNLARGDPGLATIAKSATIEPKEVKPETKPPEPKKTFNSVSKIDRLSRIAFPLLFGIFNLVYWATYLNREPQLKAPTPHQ
For the compound `c1cc2ccc3cccc4ccc(c1)c2c34`, the outcome was inactive.

In the case of `O=C(O)C(F)(F)C(F)(F)C(F)(F)C(F)(F)C(F)(F)C(F)(F)C(F)(F)C(F)(F)C(F)(F)F`, the result was inactive.

Regarding `CC#Cc1cc(C)nc(Nc2ccccc2)n1`, the compound was called inactive.

In the case of `CCC(C)c1cc([N+](=O)[O-])cc([N+](=O)[O-])c1O` (stereo not drawn), the outcome was inactive.

`NS(=O)(=O)C(F)(F)C(F)(F)C(F)(F)C(F)(F)C(F)(F)C(F)(F)C(F)(F)C(F)(F)F`: the outcome was inactive.

A further experiment deals with NCBI gene 100848466. Description: NVS_NR_bPR: NovaScreen (NVS) Nuclear Receptor Binding Assay for bovine Progextron Receptor (PR) (AID 2283343).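 For AC50: actives lower bound radioligand signal below DMSO meaning displacement of the label.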 The essentials: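 Membranes from bovine uterus; radiolabelled ligand plus test chemical; 18 h; scintillation read-out. Activity = signal loss vs DMSO. Primary: 25 uM, duplicate; secondary: concentration series.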
As for `C[C@]12CCC(=O)C=C1CC[C@@H]1[C@@H]2CC[C@]2(C)C(=O)CC[C@@H]12`, the AC50 was 12.8 µM (active).

In the case of `CC(C)(O)C(=O)Nc1ccc([N+](=O)[O-])c(C(F)(F)F)c1`, the AC50 is 4.47 µM (active).

Consider `O=C(O)C(F)(F)C(F)(F)C(F)(F)C(F)(F)C(F)(F)C(F)(F)C(F)(F)C(F)(F)F`, for which the compound was classed as inactive.
